Potency data for 40 compounds are collected here from PubChem BioAssay (NCATS).

Results filed as inconclusive are left out. A call without a number means that no potency is given here. Activity calls are given as the source filed them. The call rests on the fitted dose curve; in most records, active means well fitted inhibition curve with a large enough effect; inconclusive means small, poorly fitted or top-dose-only effect; inactive means no such curve, though single readings can be large or run the other way.
Potency means the concentration at half of the fitted maximal effect.

The nature of the test: BET inhibitor-based combinations targeting novel dependencies in MECOM-rearranged (r) AML: OCI-AML3 cell line (AID 2202232). Further: nearly all actives have a fitted effect of over 35% in size. Particulars: CellTiter-Glo luminescence, 48 h; Potency: OCI-AML3 viability; series mostly up to 46 µM. The text has this: Ecotropic viral insertion site 1 (EVI1) is located on chromosome 3q26.2 as part of the MECOM (MDS and EVI1 complex) locus. Under normal hematopoiesis, EVI1 is a regulator of hematopoietic stem cell maintenance and self-renewal and EVI1 levels decrease as the cells differentiate. In approximately 5-10% of de novo acute myeloid leukemia (AML) EVI1 is aberrantly expressed, including Chromosomal inv(3)(q21;q26.2) or t(3;3)(q21;q26.2) alterations (MECOM-r) that account for about 50% of AML with EVI1 overexpression 31. AMLs with high levels of EVI1 have a poor prognosis and an overall survival time averaging between 10-14 months. EVI1 overexpression confers resistance in leukemia cells, highlighting the need to develop new targeted therapies for EVI1 overexpressing AMLs.
Here, we performed an unbiased chemical drug screening by evaluating the single agent activity of a collection of 2,480 oncology-focused, approved and investigational drugs (NCATS Mechanism Interrogation Plates, MIPE v5.0) against a panel of seven AML cell lines. These included four MECOM-r cell-lines (AML-191, AML-194, UCSD-AML1 and HNT-34) and three non-MECOM-r AMLs (MV4-11, OCI-AML3 and SET-2). Exploiting the mechanistic redundancy built in the library, we identified target-level sensitivities in MECOM-r AML cells and relative activity as compared to other AML subtypes.
A collection of 2480 mechanistically annotated dugs (MIPE v5.0) was used to screen four 3q26.2 rearranged AML cell lines and three non-3q26.2 rearranged AML cell lines. This library purposely exploits redundancy by including multiple inhibitors of key onco-targets, while simultaneously encompassing mechanistic diversity, targeting more than 800 distinct mechanisms of action. Briefly, cells were seeded in 5 uL of growth media using a Multidrop Combi dispenser into 1536 well white polystyrene tissue culture treated plates (Corning) at a density of 500cells/well. For each cell-line, for each of the 2480 drugs in MIPE v5.0 library, an 11-point dose curve was generated via a 1536 pin-tool. Plates were incubated for 48 hr at standard incubator conditions, covered by a stainless steel gasketed lid to prevent evaporation. Cell viability was determined by luminescence based, Cell Titer Glo assay (Promega). In detail, 3 uL of Cell Titer Glo were added to each well and plates were incubated at room temperature for 15 min with a stainless-steel lid in place. Luminescence readings were taken using a Viewlux (PerkinElmer) with a 2 s exposure time per plate. Compound dose-response curves were normalized to DMSO and empty well controls on each plate. Quantitative drug activity data from dose-response curves was determined utilizing area Under the Curve (AUC) and Z-transformed AUC (Z-AUC, a mean-centering transformation applied to each individual cell-line screened).
Take `CC(C)(C)c1cc(C=C(C#N)C#N)cc(Br)c1O`: the Potency is 23500 nM (active). `CCOC(=O)c1c(C(C#N)=CN)c2ccc(Cl)c(Cl)c2n1C`: the Potency entry is “inactive”. For `O=C(O)CNC(=O)c1c(O)c2ccccc2n(Cc2ccccc2)c1=O` the value was “inactive”; for `CC1(N2CCC(n3c([C@@H]4CCCNC4)nc4ccccc43)CC2)CCCCCCC1`, 16600 nM (active). In the case of `C/C(=C\c1csc(C)n1)[C@@H]1C[C@@H]2O[C@@H]2CCC[C@H](C)[C@H](O)[C@@H](C)C(=O)C(C)(C)[C@@H](O)CC(=O)O1`, the Potency is 20.9 nM (active).

Turning to `C[C@H]1CCC/C=C/C2C[C@H](O)C[C@H]2[C@H](O)/C=C/C(=O)O1` (stereo not given in full), the Potency is 417 nM (active). With `CCNC(=O)C[C@@H]1N=C(c2ccc(Cl)cc2)c2cc(OC)ccc2-n2c(C)nnc21`, the Potency was 742 nM (active).

With `CC(N[C@H]1C[C@@H]1c1ccccc1)c1ccc2c(c1)OCCO2` (stereo not given in full), the Potency result is “inactive”. As for `Cc1sc2c(c1C)C(c1ccc(Cl)cc1)=N[C@@H](CC(N)=O)c1nnc(C)n1-2`, the Potency was 105 nM (active). For `C[C@]12CC[C@H]3[C@@H](CCC4=CC(=O)CC[C@@]43C)[C@H]1CC[C@H]2OC(=O)CCC1CCCC1`, the Potency result was “inactive”. With `Cc1ccccc1-n1c(Cn2ncc3c(N)ncnc32)nc2cccc(C)c2c1=O`, the Potency entry is “inactive”. Take `O=c1[nH]c2ccccc2n1CCCN1CCC(n2c(=O)[nH]c3cc(Cl)ccc32)CC1`: the Potency result is “inactive”.

Regarding `CN1C(=O)CCS(=O)(=O)C1c1ccc(Cl)cc1` (stereo not given), the Potency result was “inactive”. As to `N[C@@H]1C[C@H]1c1ccccc1`, the Potency result was “inactive”.

Consider `CC[C@@H](C(N)=O)N1CCCC1=O`, for which the Potency entry is “inactive”. To `Cc1[nH]nc2ccc(-c3cncc(OC[C@@H](N)Cc4c[nH]c5ccccc45)c3)cc12` belongs 934 nM (active); to `C[C@@H]1CC[C@@]2(OC1)O[C@H]1C[C@H]3[C@@H]4CC=C5C[C@@H](O[C@@H]6O[C@H](CO)[C@@H](O[C@@H]7O[C@@H](C)[C@H](O)[C@@H](O)[C@H]7O)[C@H](O)[C@H]6O[C@@H]6O[C@@H](C)[C@H](O)[C@@H](O)[C@H]6O)CC[C@]5(C)[C@H]4CC[C@]3(C)[C@H]1[C@@H]2C`, 7420 nM (active); to `C/C(=C\c1csc(C)n1)[C@@H]1C[C@@H]2O[C@]2(C)CCC[C@H](C)[C@H](O)[C@@H](C)C(=O)C(C)(C)[C@@H](O)CC(=O)O1`, 5.9 nM (active).

On to `COC(=O)[C@]12CCC(C)(C)C[C@H]1[C@H]1C(=O)C=C3[C@@]4(C)C=C(C#N)C(=O)C(C)(C)[C@@H]4CC[C@@]3(C)[C@]1(C)CC2`, for which the Potency was 2630 nM (active). Consider `C[C@]12CC[C@H](O)CC1=CC[C@@H]1[C@@H]2CC[C@]2(C)C(=O)CC[C@@H]12`, for which the Potency entry was “inactive”. For `COc1cc([C@@H]2c3cc4c(cc3[C@@H](O)C3COC(=O)C32)OCO4)cc(OC)c1O` (stereo not given in full), the Potency was 296 nM (active). For `COc1ccc(C(=O)c2c(C)n(CCN3CCOCC3)c3cc(I)ccc23)cc1`, the Potency was 9340 nM (active). Consider `O=P1(N(CCCl)CCCl)NCCCO1` (stereo not given), for which the Potency entry is “inactive”. On to `CC(=O)Nc1ccc(OC[C@](C)(O)C(=O)Nc2ccc([N+](=O)[O-])c(C(F)(F)F)c2)cc1`, for which the Potency entry was “inactive”. Turning to `CC(C)(O)/C=C\C(=O)[C@](C)(O)[C@H]1[C@H](O)C[C@]2(C)[C@@H]3CC=C4[C@@H](C=C(O)C(=O)C4(C)C)[C@]3(C)C(=O)C[C@@]12C`, the Potency is 417 nM (active). Take `CSCC[C@@H](NC(=O)[C@@H](Cc1ccccc1)NC(=O)CNC(=O)CNC(=O)[C@@H](N)Cc1ccc(O)cc1)C(=O)O`: the Potency result was “inactive”.

Regarding `CCCN1CCO[C@@H]2c3cc(O)ccc3OC[C@H]21`, the Potency result is “inactive”.

For the compound `CC1=C2C[C@H]3[C@@H](CC=C4C[C@@H](O)CC[C@@]43C)[C@@H]2CC[C@]12O[C@@H]1C[C@H](C)CN[C@H]1[C@H]2C`, the Potency result was “inactive”.

`COc1cc2cc(c1Cl)N(C)C(=O)C[C@H](OC(=O)C(C)C)[C@]1(C)O[C@@H]1[C@H](C)[C@@H]1C[C@@](O)(NC(=O)O1)[C@H](OC)/C=C/C=C(\C)C2`: the Potency result is “inactive”. As to `CN(C)NC(=O)CCC(=O)O`, the Potency result is “inactive”. For `CCOC(=O)Nc1ccc(NCc2ccc(F)cc2)cc1N`, the Potency result was “inactive”.

With `N=c1c2c(-c3ccccc3)c(-c3ccccc3)n(Cc3ccccc3)c2ncn1C1CCC(O)CC1` (stereo not given), the Potency was 8330 nM (active). Consider `CC(C)c1cccc(C(C)C)c1O`, for which the Potency result is “inactive”. Regarding `CN[C@@H]1C[C@H]2O[C@@](C)([C@@H]1OC)n1c3ccccc3c3c4c(c5c6ccccc6n2c5c31)C(=O)NC4`, the Potency is 83.3 nM (active). As for `CC[C@@]1(O)C(=O)OCc2c1cc1n(c2=O)Cc2cc3ccccc3nc2-1`, the Potency is 13.2 nM (active). Turning to `Cc1ncc(OC[C@@]2(c3cccc(F)c3)C[C@H]2C(=O)Nc2ccc(F)cn2)c(C)n1`, the Potency entry is “inactive”.

Take `CC(C)[C@]12O[C@H]1[C@@H]1O[C@@]13[C@@]1(C)CCC4=C(COC4=O)[C@@H]1C[C@@H]1O[C@@]13C2=O`: the Potency was 59 nM (active).

On to `C[C@]12CC[C@@H]3[C@@H](CCC4=CC(=O)CC[C@@H]43)[C@@H]1CC[C@@H]2OC(=O)CCc1ccccc1`, for which the Potency result is “inactive”.

With `CN1C(=O)COc2c(C(=O)NC3CN4CCC3CC4)cc(Cl)cc21` (stereo not given), the Potency entry was “inactive”.

As to `CCCC[N+]1(C)[C@H]2CC(OC(=O)[C@H](CO)c3ccccc3)C[C@H]1[C@H]1O[C@H]12` (stereo not given in full), the Potency result is “inactive”.
